Experimental data: PubChem BioAssay
Values joined by “and” are separate entries in the source; they are usually repeats but may differ in a detail not shown here. Equal values may be shown once. Active and inactive are the calls of the source.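 The calls were made as follows, unless noted: active = compounds whose cell count with miR-34 switched on is under 0.7 times the count with it off; inactive = the rest.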

Legend:
[1] = hESC survival regulators, cell-based (AID 493140; call rule not given here;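 also: cells exposed to compounds for four days before counting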); details: human embryonic stem cell survival screen; stronger effect = higher value
[2] = liver-stage malaria parasite growth inhibition, primary screen, cell-based, HepG2, luciferase luminescence, HepG2 viability (AID 624349; in the data active = parasite load remaining mostly below about 12%, no sharp cut-off; inactive = mostly above about 10%;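 also: 100% = mean of DMSO negative control wells on the same plate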); details: P. berghei liver stage in HepG2, luciferase luminescence, concentration not given here; parasite load remaining: stronger effect = lower value; viability: measured here: HepG2 viability without parasites
[3] = stimulators of nuclear beta-catenin in C2C12, primary screen, imaging, WNT3A-conditioned medium, mouse C2C12, NPC library (AID 1117326; in the data active = nuclear beta-catenin stimulation mostly above about 4.2%, no sharp cut-off; inactive = mostly below about 10%); details: stronger effect = higher value
[4] = stimulators of insulin release from INS-1E, primary screen, cell-based, 5 mM glucose, NPC library (AID 1117329;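 active = compound raises insulin release from rat beta cells at 5 mM glucose, no numeric limit stated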); details: rat INS-1E insulin secretion, at 10 µM, stronger effect = higher value
[5] = growth inhibition of GSK3B-pretreated HCT116 cells – cell-based, CellTiter-Glo, 0.2 to 20 µM (AID 1117336;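 active = compounds lowering colon cancer cell viability after pretreatment blocking the GSK3B kinase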); details: HCT116 viability after GSK3B inhibitor, at 20 µM, stronger effect = higher value
[6] = inhibition of endothelial tube formation, primary screen, imaging, VEGF stimulated, CD31 staining, tube area, NPC library (AID 1117340;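 active = compound that reduces growth-factor-driven endothelial tube area in a mixed cell culture, no cutoff stated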); details: VEGF-stimulated ADSC/ECFC co-culture, at 10 µM, stronger effect = higher value
[7] = glucagon-like peptide 1 release enhancers, primary assay, NCI-H716 cell line, NPC library (AID 1117341;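 active = compound raises GLP1 secretion from the human gut endocrine cells, with no numeric limit stated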); details: NCI-H716 cells, at 10 µM, stronger effect = higher value
[8] = HCT116 colon cancer cell growth inhibition, primary screen, CellTiter-Glo luminescence, NPC library (AID 1117342;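 active = compounds that lower survival of HCT116 colon cancer cells in the luminescence readout, no numeric limit stated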); details: at 20 µM (top of the series)
[9] = CellTiter-Glo luminescent readout of SW480 viability loss, NPC library primary (AID 1117343;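 active = compounds that lower viability of the colon cancer cells in the luminescence readout, with no numeric limit stated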); details: CellTiter-Glo luminescence; at 20 µM (top of the series) unless noted
[10] = decreased DLD-1 cellular survival, CellTiter-Glo luminescent readout, NPC compound collection, primary HTS (AID 1117346;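 active = compounds that lower survival of DLD-1 colon cancer cells in the luminescence readout, no cutoff given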); details: DLD-1 viability, CellTiter-Glo luminescence; at 20 µM (top of the series)
[11] = differential killing of epithelial or mesenchymal cells, primary screen, imaging, PC-3E GFP, TEM4-18 mCherry, co-culture (AID 1345086;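 active = compounds killing one labelled cell type while sparing the other, by normalised counts and ratio limits, not self-fluorescent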;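 as to all read-outs here: cells exposed to compound for 72 h before imaging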;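 as to red/green cell ratio (normalised): normalised mesenchymal count divided by normalised epithelial count so high means epithelial killing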); details: imaging cell counts, at 1 µM; for red/green cell ratio (normalised): actives lie on both sides, counts scaled to control wells, 1 = unselective
[12] = sensitizers of A549 cells to miR-34 induction, primary screen, imaging, A549 dox-inducible miR-34, nuclei and caspase counts (AID 1347080); details: A549 miR-34 inducible, Hoechst nuclei count, 48 h
[13] = survival rescue of mitochondrial mutant cells in low glucose, primary screen, MELAS cybrids, Rieske KO mouse fibroblasts, CellTiter-Glo (AID 1508586;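 active = mean z-score across replicates of 1.96 or higher in either the MELAS or the Rieske mutant cell line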;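 also: z relative to plate mean and SD of compound and empty wells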)
[14] = biological target: NAD(+) hydrolase SARM1 (Homo sapiens) (UniProt Q6SZW1); assay: SARM1 TIR NADase inhibitors, cell lysate, NAD-Glo luminescence (AID 1508614;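 active = compound whose remaining NAD level is above about 45 nM, limit read from the data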;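 also: higher remaining NAD means stronger inhibition of SARM1 NADase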); details: SAM-TIR HEK293T lysate NADase, at 1 µM, stronger effect = higher value
Sequence of NAD(+) hydrolase SARM1 (Homo sapiens) (Q6SZW1 whole entry, looked up): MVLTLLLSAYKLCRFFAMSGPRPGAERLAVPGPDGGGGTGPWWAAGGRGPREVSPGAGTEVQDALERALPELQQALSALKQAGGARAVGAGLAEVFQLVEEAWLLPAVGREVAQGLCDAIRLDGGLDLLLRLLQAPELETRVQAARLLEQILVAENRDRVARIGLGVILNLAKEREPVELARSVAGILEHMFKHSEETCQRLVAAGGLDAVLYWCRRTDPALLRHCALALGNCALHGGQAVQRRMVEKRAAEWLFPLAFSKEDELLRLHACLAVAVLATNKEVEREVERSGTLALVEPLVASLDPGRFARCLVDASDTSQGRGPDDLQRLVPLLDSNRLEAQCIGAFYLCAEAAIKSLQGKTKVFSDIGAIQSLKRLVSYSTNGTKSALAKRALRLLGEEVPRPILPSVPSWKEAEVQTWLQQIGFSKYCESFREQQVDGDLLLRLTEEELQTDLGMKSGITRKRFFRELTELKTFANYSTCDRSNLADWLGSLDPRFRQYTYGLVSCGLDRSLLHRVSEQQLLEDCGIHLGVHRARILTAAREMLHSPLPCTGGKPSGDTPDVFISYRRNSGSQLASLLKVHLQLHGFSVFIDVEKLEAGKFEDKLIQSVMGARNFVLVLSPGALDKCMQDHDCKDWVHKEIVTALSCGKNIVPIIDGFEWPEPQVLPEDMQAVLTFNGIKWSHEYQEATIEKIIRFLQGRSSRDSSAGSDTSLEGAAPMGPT

[15] = LFS_MB_P medulloblastoma growth inhibition, cell-based, chromothripsis tumors, cisplatin or BGB combos (AID 1671449; in the data active = inhibition above about 80%;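 also: cells exposed for 96 hours; 0% = vehicle DMSO and 100% = killing by high DMSO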); details: LFS_MB_P medulloblastoma cells
[16] = HDN33 neuroblastoma growth inhibition, cell-based, chromothripsis tumors, cisplatin or BGB combos (AID 1671450; in the data active = inhibition above about 80%;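 also: cells exposed to compound for four days; 0% = vehicle DMSO and 100% = cell killing by high DMSO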); details: HDN33 neuroblastoma cells, stronger effect = higher value
[17] = ICB984 medulloblastoma cell growth inhibition, synergistic combos for chromothripsis tumors, cisplatin or BGB combos (AID 1671451; call rule not given here;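 also: cells exposed for 96 hours before readout; 0% = vehicle DMSO and 100% = killing by high DMSO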); details: ICB984 medulloblastoma cells, drug combinations, stronger effect = higher value
[18] = HTB85 osteosarcoma cell growth inhibition, synergistic combos for chromothripsis tumors, BGB or cisplatin IC20 combos (AID 1671453; in the data active = inhibition above about 80%;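 also: cells exposed for 96 hours before readout; 0% = vehicle DMSO and 100% = high DMSO killing control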); details: HTB85 osteosarcoma cells, drug combinations, stronger effect = higher value
[19] = MDA-MB-436 breast carcinoma cell growth inhibition, synergistic combos for chromothripsis tumors, BGB or cisplatin combos (AID 1671458; call rule not given here;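 also: cells exposed for 96 hours; 0% = vehicle DMSO and 100% = killing by high DMSO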); details: MDA-MB-436 breast carcinoma growth inhibition, drug combinations, stronger effect = higher value
[20] = measured here: epithelial PC-3E GFP cell survival
[21] = measured here: mesenchymal TEM4-18 mCherry cell survival
[22] = stronger effect = lower value, cell number ratio, induced over uninduced
[23] = measured here: relative caspase fold change +Dox/-Dox
[24] = measured here: total cells with miR-34 induction, stronger effect = lower value
[25] = measured here: total cells without miR-34 induction
[26] = MELAS cybrid survival, CellTiter-Glo 48 h, stronger effect = higher value
[27] = Rieske KO mouse fibroblast survival, CellTiter-Glo 72 h

What does the source list for `Cc1ncc(CO)c(CO)c1O`?
survival [1]: 7.67 (inactive); parasite load remaining [2]: 121% (inactive) and 68.6% (inactive) and 52.2% (inactive); viability [2]: 108% and 75.6% and 94.6%; nuclear beta-catenin stimulation ([3]; at 10 µM): 0.1% (inactive); nuclear beta-catenin stimulation ([3]; stimulation, at 2 µM): 0.9%; insulin secretion stimulation [4]: -1.8% (inactive); viability decrease [5]: 4.5% (inactive); tube area decrease [6]: -14.1% (inactive); GLP1 secretion stimulation [7]: 3.1% (inactive); inhibition of viability [8]: -18.3% (inactive); viability decrease (inhibition) [9]: 23.7% (inactive); viability decrease (inhibition) [10]: 3.95% (inactive); red/green cell ratio (normalised) [11]: 0.91 (inactive); normalised cell number [11, 20]: 1.07; normalised cell number [11, 21]: 0.97; fold change [12, 22]: 0.859 (inactive) and 0.971 (inactive) and 0.904 (inactive); fold change [12, 23]: 1.28 and 0.606 and 6.28; cell count [12, 24]: 9040 and 7900 and 12400; cell count [12, 25]: 10500 and 8140 and 13700; z-score [13, 26]: -0.22 (inactive) and 0.248 (inactive); z-score [13, 27]: -0.0864 and 0.109; remaining NAD [14]: 10 nM (inactive)

What does the source list for `Nc1ccc2cc3ccc(N)cc3nc2c1`?
nuclear beta-catenin stimulation ([3]; at 10 µM): 164% (active); nuclear beta-catenin stimulation ([3]; stimulation, at 2 µM): 9.1%; insulin secretion stimulation [4]: 24% (active); viability decrease [5]: 42% (active); tube area decrease [6]: -95.9% (inactive); GLP1 secretion stimulation [7]: 11.8% (inactive); inhibition of viability [8]: 104% (active); viability decrease (inhibition) [9]: 106% (active); viability decrease (inhibition) [10]: 45.9% (active); red/green cell ratio (normalised) [11]: 0.58 (inactive); normalised cell number [11, 20]: 0.74; normalised cell number [11, 21]: 0.43; fold change [12, 22]: 0.846 (inactive) and 0.958 (inactive); fold change [12, 23]: 0.821 and 1.18; cell count [12, 24]: 1150 and 2160; cell count [12, 25]: 1360 and 2260; z-score [13, 26]: 2.13 (active); z-score [13, 27]: -2.97; remaining NAD [14]: 10 nM (inactive); inhibition ([15]; at 0.5 µM, stronger effect = higher value): -32.2% (inactive); inhibition ([15]; measured here: combination with BGB IC20, at 0.005 µM): 13.5%; inhibition ([15]; measured here: combination with BGB IC40, at 0.005 µM): -11.3%; inhibition ([15]; measured here: combination with BGB IC40, at 0.05 µM): 22.5%; inhibition ([15]; measured here: combination with cisplatin, at 0.5 µM, stronger effect = higher value): -47.3%; inhibition ([15]; measured here: combination with cisplatin, at 5 µM, stronger effect = higher value): 91.6%; inhibition ([16]; BGB combo, at 5 µM): 96.4%; inhibition ([16]; at 0.5 µM): -6.06% (inactive); inhibition ([16]; cisplatin combo, at 5 µM): 99.6%; inhibition ([16]; measured here: with BGB IC20 combination, at 0.5 µM): 5.24%; inhibition ([16]; measured here: with cisplatin IC20 combination, at 0.5 µM): -17.9%; inhibition ([16]; single agent, at 5 µM): 97.6%; inhibition ([17]; BGB IC20 combo, at 0.005 µM): -22.1%; inhibition ([17]; BGB IC40 combo, at 0.005 µM): -20.5%; inhibition ([17]; BGB IC40 combo, at 0.05 µM): 98.8%; inhibition ([17]; at 0.5 µM): -20.2% (inactive); inhibition ([17]; cisplatin combo, at 0.05 µM): 98.8%; inhibition ([17]; cisplatin combo, at 0.5 µM): -22.1%; inhibition ([17]; cisplatin combo, at 5 µM): -11.1%; inhibition ([17]; measured here: 5 uM single agent, at 5 µM): -9.35%; inhibition ([18]; at 0.5 µM): -33.1% (inactive); inhibition ([18]; measured here: with BGB IC20, at 0.5 µM): -40.6%; inhibition ([18]; measured here: with BGB IC20, at 5 µM): 79.3%; inhibition ([18]; measured here: with cisplatin IC20, at 0.5 µM): -43.3%; inhibition ([18]; measured here: with cisplatin IC20, at 5 µM): 99.3%; inhibition ([18]; single agent, at 5 µM): 84.4%; inhibition ([19]; at 0.5 µM): 7.24% (inactive); inhibition ([19]; measured here: BGB combination, at 0.5 µM): -0.519%; inhibition ([19]; measured here: BGB combination, at 5 µM): 92.2%; inhibition ([19]; measured here: cisplatin combination, at 0.5 µM): -19.4%; inhibition ([19]; measured here: cisplatin combination, at 5 µM): 97.5%

For `O=C(N/N=C/c1ccc([N+](=O)[O-])o1)c1ccc(O)cc1`, which survival [1] is on record?
Its survival is 8.5 (inactive).

And the parasite load remaining [2]?
Its parasite load remaining is -8.11% (inactive) and 25.6% (inactive).

And the viability [2]?
The viability was 21.5% and 60.5%.

And the nuclear beta-catenin stimulation ([3]; at 10 µM)?
The nuclear beta-catenin stimulation was 18.2% (inactive).

And the nuclear beta-catenin stimulation ([3]; stimulation, at 2 µM)?
Its nuclear beta-catenin stimulation is 2%.

And the insulin secretion stimulation [4]?
Its insulin secretion stimulation is -3% (inactive).

And the viability decrease [5]?
Its viability decrease is 99.5% (active).

What about the tube area decrease [6] of the same molecule?
The tube area decrease was 26.5% (inactive).

What about the GLP1 secretion stimulation [7] of the same molecule?
Its GLP1 secretion stimulation is 5.1% (inactive).

And the inhibition of viability [8]?
Its inhibition of viability is 102% (active).

And the viability decrease (inhibition) [9]?
Its viability decrease (inhibition) is 67.8% (active).

And the viability decrease (inhibition) [10]?
The viability decrease (inhibition) was 81.1% (active).

What about the red/green cell ratio (normalised) [11] of the same molecule?
Its red/green cell ratio (normalised) is 0.78 (inactive).

And the normalised cell number [11, 20]?
Its normalised cell number is 1.11.

And the normalised cell number [11, 21]?
Its normalised cell number is 0.87.

And the fold change [12, 22]?
Its fold change is 0.844 (inactive).

And the fold change [12, 23]?
The fold change was 1.92.

And the cell count [12, 24]?
Its cell count is 3090.

What about the cell count [12, 25] of the same molecule?
The cell count was 3660.

What about the z-score [13, 26] of the same molecule?
Its z-score is -3.44 (inactive).

What about the z-score [13, 27] of the same molecule?
Its z-score is -1.34.

What about the remaining NAD [14] of the same molecule?
The remaining NAD was 10 nM (inactive).
